Screening results: PubChem BioAssay, The Scripps Research Institute Molecular Screening Center
ssDAF-12 act: activators of S. stercoralis DAF-12 nuclear receptor | HEK293 ssDAF-12/GRIP1 lit1-tk-luc reporter, luminescence; % of 3 µM dafachronic acid response | AID 652126 | activation, % at 6.8 µM | 370,000 tested, 1% active;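 active = activation above the mean over all tested compounds plus 3 SD, cut at about 0.9% in these data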;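 note: 0% = DMSO-only wells and 100% = 3 µM delta7-dafachronic acid wells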
hcDAF12 agonist: H. contortus DAF-12 activation, primary screen; AID 652067; activation, % at 6.8 µM; HEK293 hcDAF-12 lit1-tk-luc reporter, luminescence; 0% DMSO, 100% Δ7-dafachronic acid; 370,000 tested, 1.4% active;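 active = activation above the mean of all tested compounds plus 3 SD, cut at about 5.5% in these data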;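 note: 100% = response to 3 µM Δ7-dafachronic acid high control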
DAX1 inh-1: blocks DAX1 repression of SF-1 activated StAR promoter; HEK293T StAR-luciferase reporter, SF-1/DAX-1 repression relief; inhibition, % at 6.8 µM; 370,000 tested, 1.1% active; AID 652010;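 active = inhibition above the mean over all tested compounds plus 3 SD, cut at about 3.6% in these data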;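 note: 0% = DAX-1 cells with DMSO and 100% = cells lacking DAX-1 with DMSO; higher inhibition means more luminescence from relief of DAX-1 repression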
DAX1 inh-2: NR0B1 (DAX1) inhibition; AID 504766; inhibition, % at 6.75 µM; P51843; HEK293 Gal4-DAX1 luciferase reporter, luminescence; 340,000 tested, 0.99% active;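 active = inhibition above the mean over all tested compounds plus 3 SD, cut at about 4.2% in these data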;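 note: 0% = DAX1-transfected cells with DMSO and 100% = empty-vector control cells with DMSO; inhibition shows as a rise in luminescence from relieved DAX1 repression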
Target sequence (P51843 207-470 limits assumed): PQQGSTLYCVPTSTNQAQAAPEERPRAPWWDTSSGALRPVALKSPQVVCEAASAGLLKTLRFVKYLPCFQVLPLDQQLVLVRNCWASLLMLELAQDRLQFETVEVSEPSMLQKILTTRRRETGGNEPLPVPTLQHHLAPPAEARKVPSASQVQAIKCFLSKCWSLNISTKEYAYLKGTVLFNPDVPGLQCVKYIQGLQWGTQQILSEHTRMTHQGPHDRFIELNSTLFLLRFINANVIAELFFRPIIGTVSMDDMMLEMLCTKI
hgDAF12 agonist: activates the H. glycines DAF-12 receptor ligand-binding domain. activation, % at 6.8 µM. AID 687014. HEK293 GAL4-hgDAF12 UAS-luciferase reporter, agonist luminescence; normalized to butyrate control. 370,000 tested, 1.8% active;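 active = activation above a cutoff set at the mean of all screened compounds plus 3 SD, cut at about 10% in these data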;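 note: 0% = DMSO wells and 100% = sodium butyrate wells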
Active calls of the source: *. The list is not random: actives were taken first. Their share in the collection is about 4.1%.

`O=c1cc(CN2CCN(c3ccccn3)CC2)nc2sccn12` gave ssDAF-12 act -1, hcDAF12 agonist 5.7*, DAX1 inh-1 0, DAX1 inh-2 1 and hgDAF12 agonist -1.
Screening O=C(NCCCN1CCN(c2ccc(F)cc2)CC1)Nc1ccccc1 returned ssDAF-12 act -1, hcDAF12 agonist -2, DAX1 inh-1 2 and hgDAF12 agonist -3.
Screening CC(=O)c1cccc(NC(=S)NC(=O)c2ccccc2)c1 returned ssDAF-12 act -1, hcDAF12 agonist 0, DAX1 inh-1 1, DAX1 inh-2 1 and hgDAF12 agonist 12*.
`COc1ccc(OCc2cc(C(=O)N3CCSCC3)no2)c(Cl)c1` gave ssDAF-12 act 0, hcDAF12 agonist 3, DAX1 inh-1 3.9*, DAX1 inh-2 1 and hgDAF12 agonist 10.
CCOC(=O)CNC(=O)CSc1nnc(NC(=O)c2ccc(C)cc2)s1 was read as ssDAF-12 act 0, hcDAF12 agonist 6.4*, DAX1 inh-1 2, DAX1 inh-2 -1 and hgDAF12 agonist 13*.
O=C(Nc1cc(Oc2ccc(Cl)cc2)cc([N+](=O)[O-])c1)c1ccco1 was read as ssDAF-12 act -1, hcDAF12 agonist 5.6*, DAX1 inh-1 0, DAX1 inh-2 -1 and hgDAF12 agonist -2.
`COc1ccc(Cl)cc1NC(=O)c1[nH]c(C)c(C(C)=O)c1C` gave ssDAF-12 act 0, hcDAF12 agonist 3, DAX1 inh-1 0, DAX1 inh-2 0 and hgDAF12 agonist 2.
For CCN(CC)c1ccc(/C=N/N2C(=O)c3ccccc3C2=O)cc1 the results were ssDAF-12 act -1, hcDAF12 agonist -1, DAX1 inh-1 -1, DAX1 inh-2 -1 and hgDAF12 agonist 0.
For CCCC(=O)OC[C@H]1CN(C2CCCC2)S(=O)(=O)c2c(Oc3ccc(F)cc3)cccc2O1 the results were ssDAF-12 act -1, hcDAF12 agonist -2, DAX1 inh-1 0 and hgDAF12 agonist -2.
For Cc1cccc2nc(CSc3nc4ccccc4o3)cn12 the results were ssDAF-12 act -1, hcDAF12 agonist 0, DAX1 inh-1 1, DAX1 inh-2 -1 and hgDAF12 agonist 0.
For O=C(N/N=C/c1ccccc1OC(F)F)C1=COCCO1 the results were ssDAF-12 act 0, hcDAF12 agonist 1, DAX1 inh-1 0, DAX1 inh-2 -1 and hgDAF12 agonist 5.
`CCc1ccc(NC(=O)c2[nH]c(C)c(C(C)=O)c2C)cc1` gave ssDAF-12 act -1, hcDAF12 agonist 0, DAX1 inh-1 2, DAX1 inh-2 1 and hgDAF12 agonist 13*.
COc1ccc(N2C[C@@]3(O)CC[C@@H](O)[C@@H](OC)[C@@H]3[C@@](C)(O)[C@@H]2CC=C(C)C)cc1 was read as ssDAF-12 act -1, hcDAF12 agonist 3, DAX1 inh-1 0 and hgDAF12 agonist 2.
CCC(=O)N1N=C(c2ccc(Cl)cc2)CC1c1ccco1 (centres undefined) was read as ssDAF-12 act -2, hcDAF12 agonist -1, DAX1 inh-1 0, DAX1 inh-2 5.8* and hgDAF12 agonist 1.
Screening NC(=O)c1ncn([C@@H]2O[C@H](C(=O)N[C@H](Cc3ccccc3)C(=O)O)[C@@H](O)[C@H]2O)n1 returned ssDAF-12 act -1, hcDAF12 agonist 2, DAX1 inh-1 0 and hgDAF12 agonist -7.
Screening COc1cc2oc(-c3ccc(O)cc3)cc(=O)c2c(O)c1OC returned ssDAF-12 act -1, hcDAF12 agonist -2, DAX1 inh-1 -2, DAX1 inh-2 -2 and hgDAF12 agonist 3.
For C[C@H](NC(=O)c1ccco1)C(=O)Nc1cccc([N+](=O)[O-])c1 the results were ssDAF-12 act -2, hcDAF12 agonist 1, DAX1 inh-1 0, DAX1 inh-2 5.3* and hgDAF12 agonist 3.
For COc1ccc(N=Nc2ccc(N)nc2N)cc1 the results were ssDAF-12 act 0, hcDAF12 agonist 5, DAX1 inh-1 3, DAX1 inh-2 4.6* and hgDAF12 agonist 11*.
COC1C(O)CCC2(CO2)C1C1(C)OC1CC=C(C)C (centres undefined) was read as ssDAF-12 act -2, hcDAF12 agonist -2, DAX1 inh-1 -2 and hgDAF12 agonist 2.
For Cc1onc(-c2ccccc2)c1C(=O)NNC(=O)c1ccccc1O the results were ssDAF-12 act -1, hcDAF12 agonist 1, DAX1 inh-1 -2, DAX1 inh-2 2 and hgDAF12 agonist 4.
For CCOc1ccc2nc(NC(=O)c3ccc(OCC4CCCO4)cc3)sc2c1 (centres undefined) the results were ssDAF-12 act -2, hcDAF12 agonist -3, DAX1 inh-1 -2, DAX1 inh-2 0 and hgDAF12 agonist 6.
COc1ccc(OCc2cc(C(=O)N3CCN(CC(=O)N(C)C)CC3)no2)c(Cl)c1 was read as ssDAF-12 act -1, hcDAF12 agonist 0, DAX1 inh-1 0, DAX1 inh-2 1 and hgDAF12 agonist -1.
Screening O=C(Nc1cccc(Cl)c1)c1ccccc1NC(=O)C1CCCCC1C(=O)O (centres undefined) returned ssDAF-12 act 0, hcDAF12 agonist 2, DAX1 inh-1 0, DAX1 inh-2 1 and hgDAF12 agonist 11*.
`Cc1cccc(CNC(=O)c2ccc3nc(Cc4ccccc4F)oc3c2)n1` gave ssDAF-12 act 0, hcDAF12 agonist 2, DAX1 inh-1 3.7*, DAX1 inh-2 2 and hgDAF12 agonist 11*.
COc1ccc(/C=C/c2nc(-c3ccccc3O)n[nH]2)cc1OC was read as ssDAF-12 act -1, hcDAF12 agonist 0, DAX1 inh-1 3, DAX1 inh-2 2 and hgDAF12 agonist 12*.
Screening OC(c1ccccc1)(c1ccccc1)C1CCN(CCCNc2ccccc2Br)CC1 returned ssDAF-12 act -1, hcDAF12 agonist -2, DAX1 inh-1 -1 and hgDAF12 agonist -2.
COc1ccccc1N1Cc2ccc(OC)c(OC)c2C1=O was read as ssDAF-12 act -1, hcDAF12 agonist -2, DAX1 inh-1 1, DAX1 inh-2 1 and hgDAF12 agonist -1.
`O=c1nc(Nc2ccccc2)oc2ccccc12` gave ssDAF-12 act 0, hcDAF12 agonist 4, DAX1 inh-1 1, DAX1 inh-2 5.8* and hgDAF12 agonist 8.
`CCOc1ccc2nc(C(C)O)[nH]c2c1` (centres undefined) gave ssDAF-12 act 0, hcDAF12 agonist 0, DAX1 inh-1 0, DAX1 inh-2 4 and hgDAF12 agonist 1.
Screening Cc1cc(NS(=O)(=O)c2ccc(NC(=O)c3oc4ccccc4c3C)cc2)no1 returned ssDAF-12 act 0.9*, hcDAF12 agonist 4, DAX1 inh-1 1, DAX1 inh-2 3 and hgDAF12 agonist 1.
CCc1nnc(NC(=O)c2cccc(OC)c2)s1 was read as ssDAF-12 act 0, hcDAF12 agonist 3, DAX1 inh-1 3.9*, DAX1 inh-2 0 and hgDAF12 agonist 6.
